This assay concerns VDR homodimer (NR concentration 270 nM). As to the kind of experiment: PBM binding z-score (relative to random genomic background probes); higher = stronger binding; sequences stand for … in GC…GCGATTGACAGCGTAGAATGAAGG
The method, boiled down:
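Ligand-free nuclear receptor dimers were bound for 1 h to custom Agilent 4×180K protein-binding microarrays. Detection used antibodies against each partner (one per run). Binding z-scores rest on regression-normalized fluorescence, with random background probes as the reference.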
On to ATATGTAGGTTAAGGGACATTCAGGTTGGTTCGC, for which the PBM binding z-score is 1.69.

On to ATCTCTAGGTAACCAAGTTCAGTGAGTGCCGAAC, for which the PBM binding z-score was 2.83.

GCACACAGGTGAAACGCAGGTAACTCAGGGTGGC came in with a PBM binding z-score of -0.299.

Sequence TCTAGTTGGTCACGGAGGTTACACACGACGGGTA had a PBM binding z-score of 0.629.

For TCTTGGAGATCAGCAGGTTAAGAAAGCTGGCCAA, the PBM binding z-score was -0.225.

Turning to ATATGTAGGTTATCGGGTCATGCAGTTTGCGCAT, the PBM binding z-score stood at 3.

As to GCAGACAGGTGAAACGCAGGTCACTCAGGGTGGC, the PBM binding z-score was determined as 0.199.

In turn, GCTGCTAGGTCAGGTTGGTCCGCTAACGGGTACG yielded a PBM binding z-score of -0.0405.

CGACCAAGGTCATAGGAGGTCAGTGAAGACAGAT displayed a PBM binding z-score of 4.77.

As to CGTCCAAGGTCAGAGAGGTCAGTGGATGCCGAGT, the PBM binding z-score was determined as 5.52.

On to CGTCCAAGGCCAGCAGGTCAGTGAAAGCGACGTG, for which the PBM binding z-score was -0.465.

Consider GCAGACAGGTGAAACGCAGGGAACTCAGGGTGGC, for which the PBM binding z-score was -0.619.

The sequence CGTCCAAGGTCAGAGAGGTTAGTGAATGCCGAGT displayed a PBM binding z-score of 2.96.

As for TAGCCTAGGTCATTGGCCCAGTATAGTACGCATC, the PBM binding z-score was determined as 0.973.

Sequence GATACAGGGTCAAGGCCAGTGTACGCGTATTGAT returned a PBM binding z-score of 2.13.

Sequence TGTCTAAGTTCAAAGGTAACGTAAGTATCCACAC came in with a PBM binding z-score of 3.83.

With CTCGAAAGGTCGTGCTCAGGTGGGTATACCAAAC, the PBM binding z-score stood at 1.08.

CGAACTAGGTCATCCACGACAGTGAATACATTGA showed a PBM binding z-score of 1.44.

For ACTAGTTGGTCAGCTGAAGTCACACACAATTCGG, the PBM binding z-score came to 0.0981.

Turning to TAATATAGGTAAACAGGTGAAAGTCCGTAAGTTA, the PBM binding z-score amounted to 0.444.

CCTTACGGGTCGCGAGGTTATAGCACGACGAGCG had a PBM binding z-score of 0.904.

TCTAGGAGGCCAGAGGGTCACTCAAGAGGTACGG yielded a PBM binding z-score of 0.313.

Sequence CCTACTGGGCAACGAAAGGTCATTGATTCAGTGA came in with a PBM binding z-score of 2.35.

Sequence AGCATGAGGTTAAGATCAGGGAAACAGAATACAT displayed a PBM binding z-score of 0.646.

Consider TAACCAAGGTGAGCTGAGGTCGTTGATCCAACTC, for which the PBM binding z-score was 1.81.

TCATTTAGGTAAACAGGTGAAAGTCCGTAAGTTA yielded a PBM binding z-score of 0.754.

As for CCTCTGAGGACAACAGGAGGTCAGAGCTGCCAGA, the PBM binding z-score is 1.69.

With CAAACTAGGTCAAGCTCAAAGTCGGTTTGTGCCA, the PBM binding z-score turned out to be 0.374.

Take GCTGCTACGTCAACTGATGGTCAGCTAAAGCTCG: the PBM binding z-score is -0.701.

Take ACTTACGGGTGAACGAGGTTATAGCACGCGTATA: the PBM binding z-score is 1.01.

In turn, ATCGAAAGGTCGACAAGGTGAGTATACACCGTTT gave a PBM binding z-score of 0.835.

Turning to GGAACGAGGGCAAGGTGATAGCAGAGTTTGATGG, the PBM binding z-score amounted to 2.05.

CGTCCAAGGTCAGAGAGGTCAGAGAATGCCGAGT showed a PBM binding z-score of 5.54.

Consider CCCAGTTGGTCAGGAGGTCACACACCGGATATGA, for which the PBM binding z-score turned out to be 2.66.

Turning to ACTATTAGTTGAGGCGAGGGCAACCGATAGGTTG, the PBM binding z-score was found to be 0.813.

As for ACAGACAGGTGCTGAAGGTAACTCAGGCTATCAT, the PBM binding z-score is -0.984.

In turn, GCTCGCAGGACAAGGTCAGAGCTTTGTCCGTAGA had a PBM binding z-score of -0.354.

In turn, CCGACTGGCGCAGAAAGGTTACCATACCATCCGG showed a PBM binding z-score of -0.331.

Consider CCAGACAGGTGAAAGGTATCTCAGTCTGGTACGC, for which the PBM binding z-score was -0.194.

The values above are taken from the supplement of paper PMC6555819.
